# The whole screen tested about 320,000 compounds, of which about 22,000 (6.9%) were called active. Inconclusive results (about 27%) are left out. Shown is part of a subset that was picked to be rich in actives. Unmarked numbers belong to inactive results. The call rests on the fitted dose curve; in most records, active means well fitted inhibition curve with a large enough effect; inconclusive means small, poorly fitted or top-dose-only effect, or another doubt; inactive means no such curve, though single readings can be large or run the other way.
# Assay: Primary qHTS for delayed death inhibitors of the malarial parasite plastid, 96 hour incubation
# Settings: P. falciparum luciferase reporter growth; series mostly up to 28.7 µM; activity change, negative = inhibition: at the top concentration
# From the text: The goal of this screen is to discover new antimalarial compounds that act by inhibiting the development of the apicoplast in the malarial parasite Plasmodium falciparum. The biochemical processes that make this organelle essential for erythrocytic stage parasites are not well understood. However, antibiotics such as azithromycin and tetracycline, which target the apicoplast translational machinery, have a potent antimalarial effect.
# We have developed a cell-based assay that measures parasite growth based on the expression of an integrated copy of a firefly luciferase reporter. To detect small molecules that cause this "delayed death" phenotype, erythrocytes infected with the luciferase-expressing parasites were incubated with compounds for either one or two generations, corresponding to 48 and 96 hours, respectively. Compounds that inhibit parasite growth in the second generation, but not the first, should be enriched in antimalarials that target the apicoplast. Growth inhibition is detected by a decrease in luciferase activity.
# Assay Provider: David Fidock and Eric Ekland, Columbia University
# Keywords: NIH Roadmap, MLPCN, MLI, MLSMR, qHTS, NCGC, qHTS, malaria, luciferase, viability
# Four microliters of infected erythrocytes (2% hematocrit, 0.05% parasitemia final concentration) in culture medium were dispensed and the plates incubated for 96 hours at 37 C in 5% CO2. Two microliters of luciferase detection reagent was added and luminescence was detected by a ViewLux (PerkinElmer) reader.
# On the % scale 0 is the no-effect control and ±100 the full control effect; potency means the concentration at half of the fitted maximal effect.
SMILES,"activity change, negative = inhibition",Potency
O=C(CCC1CCCC1)N=C1SC2CS(=O)(=O)CC2N1Cc1ccccc1 (centres undefined),37.1%,–
CC(C)OCC(O)CN1CCN(C(c2ccccc2)c2ccccc2)CC1 (centres undefined),-7.62%,–
O=[N+]([O-])c1ccccc1N/N=C1\CCc2ccccc21,219%,–
CCOC(=O)N1CCN(C(=S)Nc2ccc(C)cc2C)CC1,0%,–
COc1ccccc1C(CNC(=O)c1cccc(NS(=O)(=O)c2ccc(Br)cc2)c1)N(C)C (centres undefined),–,6.57 µM (active)
C=C1CCC(N(O)c2cc(C)on2)C(=C)CCC2C1CC2(C)C (centres undefined),–,4.65 µM (active)
O=P(O)(CN1CCCCCC1)C1Cc2ccccc2C1,-49.8%,–
Cc1c(CC(=O)NCCCCCC(=O)O)c(=O)oc2cc3occ(-c4ccccc4)c3cc12,-27.6%,–
COc1ccc(CCNC(=O)CCc2ccccc2O)cc1OC,4.65%,–
O=C(Nc1ccc(-c2cscn2)cc1)C1CCCN(Cc2ccc(CO)o2)C1 (centres undefined),6.28%,–
Cc1cc(O)c(C2(O)C(=O)Nc3ccccc32)cc1C (centres undefined),27%,–
O=C(/C=C/c1ccc(Cl)cc1)NCCCn1ccnc1,-24.8%,–
CSCCC(NC(=O)c1ccccc1)C(=O)N1CCN(Cc2ccc(Cl)cc2)CC1 (centres undefined),–,1.65 µM (active)
O=C(Nc1ccccc1C(=O)N1CCCCC1)c1ccco1,32.1%,–
O=C(c1cccc(-n2cccc2)c1)N1CCN(S(=O)(=O)c2ccc(F)cc2)CC1,-1.15%,–
OC(CNCc1ccc(Cl)c(Cl)c1)c1ccccc1 (centres undefined),1.84%,–
COC(=O)N/N=C/c1c[n+]([O-])c2ccccc2[n+]1[O-],5.91%,–
c1ccc(CSCCc2ccncc2)cc1,40.8%,–
C=CCn1c(SCc2ccccc2)nc2c1c(=O)[nH]c(=O)n2C,-26.5%,–
CSc1nccc(NC(=O)c2ccc(C(C)(C)C)cc2)n1,13.2%,–
O=C(CSc1ncnc2c1oc1ccccc12)NC1CCCC1,20.1%,–
COc1ccc(Cl)cc1C(=O)OCC(=O)NCc1cccs1,-13.3%,–
C=CCSc1nnc(NC(=O)c2ccc(NC(C)=O)cc2)s1,14%,–
N#C/C=C/N1CCN(Cc2ccc3c(c2)OCO3)CC1,23.3%,–
COc1cc(Cl)c(S(=O)(=O)n2cnc(C)c2)cc1Cl,13.2%,–
Cc1c(C(=O)Nc2cccc(Cl)c2)cn2c(nc3ccccc32)c1C#N,–,2.94 µM (active)

SMILES,"activity change, negative = inhibition",Potency
COc1ccc(-c2cc(=O)oc3cc(OC(C)C(=O)Nc4ccc(CN5CCOCC5)cc4)ccc23)cc1 (centres undefined),–,9.28 µM (active)
Cc1ccc(S(=O)(=O)N2CC(=O)Nc3ccccc32)cc1C,–,13.1 µM (active)
O=C(CSc1nc2ccccc2c(=O)n1CCCO)NC1CC1,12.2%,–
Cc1[nH]c2ccccc2c1C(=O)CN1CCCC(C)C1 (centres undefined),-14.5%,–
Cc1ccc2occ(/C=N/NC(=O)c3ccccc3C)c(=O)c2c1,–,11.7 µM (active)
Cc1ccc(OCC(=O)NCCCNC(=O)c2ccco2)cc1C,0.751%,–
CCn1c(SCC(=O)Nc2ccc3c(c2)OCCO3)nnc1-c1ccncc1,9.38%,–
COc1ccc(-c2c(C#Cc3ccccc3)c3ccccc3n2C)cc1,–,6.57 µM (active)
COc1ccc(C(=O)O)cc1S(=O)(=O)NCc1cccnc1,-0.745%,–
Oc1ccccc1CN1CCN(C(c2ccccc2)c2ccccc2)CC1,–,0.828 µM (active)
CCCCCCn1cc(C(=O)O)c(=O)c2cc(F)c(N3CCCCC3)cc21,-5.73%,–
CCN(CC(=O)Nc1ccccc1OC)C(=O)CC1CC2CCC1C2 (centres undefined),-22%,–
COc1cc(OC)c(-n2cc(-c3ccc(Cl)cc3)[nH]c2=O)cc1Cl,55.8%,–
COc1ccc(C2CC(c3cccs3)=Nc3ccccc3S2)cc1OC (centres undefined),11.8%,–
CCOC(=O)C1CCN(Cc2ccc(-c3ccccc3)cc2)CC1,-21.5%,–
Cc1csc(NC(=O)CSc2nc(=O)n(CCCN(C)C)c3c2CCC3)n1,5.37%,–
CN(C(=O)COC(=O)CNC(=O)C12CC3CC(CC(C3)C1)C2)c1ccccc1,9.76%,–
Cc1cc(NC(=O)CSc2nnc(-c3ccc(Cl)s3)o2)no1,5.07%,–
CCOC(=O)c1cn[nH]c1NC(=S)Nc1ccccc1,183%,–
COc1ccc(N=C2SC(C(=O)Nc3ccc(F)cc3)CC(=O)N2C)cc1 (centres undefined),3.01%,–
CC1Cc2ccccc2N1S(=O)(=O)c1cccc(C(=O)NCC(c2ccco2)N2CCCC2)c1 (centres undefined),–,1.85 µM (active)
COc1ccc(N2CCN(S(=O)(=O)c3ccc4c(c3)NC(=O)C(C)C(=O)N4)CC2)cc1 (centres undefined),10.7%,–
Cc1ccc(NC(=O)CSc2nnc(CNC(=O)c3ccccc3F)o2)cc1,4.83%,–
Cc1nc(NC(=O)c2cccc(Cl)c2)sc1-c1csc(Nc2cccc(Cl)c2)n1,–,9.28 µM (active)
Cc1ccc(Cc2nnc(SCC(=O)Nc3ccc(C)cc3C)[nH]c2=O)cc1,31.1%,–
Cc1ccc(S(=O)(=O)N2CCCCC2)cc1NC(=O)c1cccnc1,4.25%,–

SMILES,"activity change, negative = inhibition",Potency
CN1CCN(S(=O)(=O)c2ccc(Nc3ccc(F)cc3)nc2)CC1,-23.9%,–
CCOC(=O)N1CCC(NC(=O)Cc2cn(C)c3ccccc23)CC1,34.3%,–
CN(Cc1cnccn1)C(=O)c1cc(COc2cccc(C(F)(F)F)c2)on1,-9.17%,–
Cc1ccc(CS(=O)(=O)CCC(=O)NCc2ccc(F)cc2)cc1,-0.448%,–
COc1ccc(-c2csc(Nc3ccc(O)cc3)n2)cc1,37.7%,–
Cc1ccc(Oc2nc(-c3ccccn3)nc3ccccc23)cc1,–,5.86 µM (active)
CCCC(C)NC(=O)C1CCN(C(=O)C2CC(=O)N(c3ccc(C)cc3)C2)CC1 (centres undefined),332%,–
CCn1nccc1C(=O)Nc1ccc(S(=O)(=O)NC23CC4CC(CC(C4)C2)C3)cc1,–,6.57 µM (active)
Cc1cccc(N2CCN(C(=O)c3cccc(S(=O)(=O)N4CCc5ccccc5C4)c3)CC2C)c1 (centres undefined),–,11.7 µM (active)
CCOc1ccc(NC(=S)NC(=O)/C=C/c2ccc(OC)cc2)c([N+](=O)[O-])c1,12.4%,–
CC(C)(C)NC(=O)C(=O)NCc1ccncc1,–,3.29 µM (active)
OCC[C@H]1C[C@H](O)[C@@H](O)[C@]2(CCc3ccccc3O2)O1,0%,–
O=C(Nc1n[nH]c(C(F)(F)F)n1)c1cccs1,41.7%,–
O=C(NCCN1CCOCC1)c1ccc(/C=C2\Sc3ccccc3N(Cc3ccc(F)cc3)C2=O)cc1,-13.1%,–
CC(=O)NC(CC(=O)Nc1nc(-c2ccccc2)c(C(C)=O)s1)c1ccccc1 (centres undefined),–,inactive
CCC1CCCCN1C(=S)Nc1ccc(C(C)=O)cc1 (centres undefined),22.3%,–
Cc1cccc(-c2oc3ccc(-c4ccc5c(c4)OCO5)cc3c2C#Cc2cncn2C)c1,–,1.17 µM (active)
CCN(CC)Cc1c(C(=O)OC)nnn1-c1nonc1N,-0.231%,–
CN1CCN(S(=O)(=O)c2cccc(C(=O)N3CCc4ccccc43)c2)CC1,-2.85%,–
Cc1n[nH]c(=O)c2c(NC(=O)CSc3cc(Cl)ccc3Cl)oc(C)c12,11.3%,–
O=C(OCC(=O)N1CCCC1=O)c1cc(S(=O)(=O)N2CCOCC2)ccc1Cl,16.7%,–
Cc1ccc([N+](=O)[O-])cc1S(=O)(=O)N1CCCN(C)CC1,13%,–
CN1CCC(=O)N([C@H](CO)Cc2ccccc2)CC1,19.6%,–
O=C(Cc1cccs1)Nc1cccc(-c2nc3ccccc3[nH]2)c1,-7.98%,–
Cc1occc1-c1nnc(SCC(=O)NC2CCCCC2)o1,7.18%,–
CC(C)c1ccc(C2C(C(=O)c3ccco3)=C(O)C(=O)N2CC2CCCO2)cc1 (centres undefined),-16%,–

SMILES,"activity change, negative = inhibition",Potency
CCCN(C(=O)c1nc2nccc(C)n2n1)c1c(N)n(Cc2ccccc2)c(=O)[nH]c1=O,-13.1%,–
Nc1cc(N)nc(SCc2ccc(Cl)cc2)n1,4.96%,–
CC(Sc1nncs1)C(=O)NCc1ccc2c(c1)OCO2 (centres undefined),–,13.1 µM (active)
OCC1(CCc2ccccc2)CCN(Cc2ccc3nsnc3c2)CC1,–,11.7 µM (active)
COc1ccccc1OCc1ccc(C(=O)NC(C)c2ccccc2)o1 (centres undefined),220%,–
O=c1cc(-c2ccccc2)nc(N2CCCCC2)[nH]1,-15.8%,–
COc1ccc(OC)c(/C(C)=N\NC(=O)c2cc3cc(Cl)ccc3n2C)c1,0%,–
O=C(COC(=O)Cn1cnc2ccccc2c1=O)NCc1ccccc1Cl,61.1%,–
COc1ccc(C2SCCN2S(=O)(=O)c2ccccc2)cc1OC (centres undefined),31.4%,–
O=C(NCc1ccccc1)C1=C[C@H](C2CC2)C[C@H](OCc2ccc(CO)cc2)O1,-19.2%,–
CCC(=O)c1cc(F)ccc1OCC(=O)Nc1ccc2c(c1)OCCO2,-52.7%,–
COc1cc(C(=O)NCC(=O)N2CC=C(c3ccccc3)CC2)cc(OC)c1OC,-7.67%,–
Cc1cccc2sc(N(CCCN(C)C)C(=O)CCS(=O)(=O)c3ccccc3)nc12,5.57%,–
S=C(Nc1cccc(Cl)c1)Nc1ccc2c(c1)OCCO2,0%,–
O=C(Nc1c(Cl)cccc1Cl)C1CCC1,–,10.4 µM (active)
O=S(=O)(Nc1ccc(Cl)cn1)c1cnc(Cl)c(Br)c1,-15.1%,–
CCCCCN(C(=O)CCC(=O)OCCOc1ccc(OC)cc1)c1c(N)n(CCCC)c(=O)[nH]c1=O,-19.4%,–
COCCCNc1nc2c(-c3cccc(C)c3)nnn2c2ccc(Cl)cc12,2.68%,–
COC(=O)c1cc(S(=O)(=O)N2CCC(C(N)=O)CC2)oc1C,5.4%,–
Cc1nc(C)c(-c2nnc(-c3cccc(S(=O)(=O)N(C)C)c3)o2)cc1C(=O)NN,11.1%,–
COc1ccc(C(=O)NC2CC(C)(C)NC(C)(C)C2)cc1OC,0%,–
O=C(NCc1ccccc1)C1CCN(C(=O)Cc2ccccc2)CC1,-21.4%,–
CCn1ccnc1CN(C)C(=O)c1cc(COc2ccc(Cl)cc2OC)on1,–,3.7 µM (active)
Cc1c(C(N)=O)sc2ncn(CCOc3ccccc3)c(=O)c12,19.2%,–
O=C(CNC(=O)c1ccc(Br)o1)Nc1ccccc1,–,13.1 µM (active)
COc1ccccc1C(=O)N1C(CC(=O)Nc2ccccc2C)C(=O)NC2CCCCC21 (centres undefined),2.48%,–

# From PubChem BioAssay AID504834 (National Center for Advancing Translational Sciences (NCATS), 2011)
